Data from PubChem BioAssay (Tox21).
Values joined by “and” are separate entries in the source; they are usually repeats but may differ in a detail not shown here. Identical values can stand only once. Inconclusive results are not listed. More than one record can exist for a structure, and the calls need not agree. Active and inactive are the calls of the source. Unless noted, calls follow the shape of the dose curve; as a rule, active = well fitted curve in the direction sought with a large enough effect in the repeat runs; inconclusive = weak or mixed curves; inactive = no such curve, though single readings can be large; an effect the other way counts as inactive or inconclusive.

What was measured:
[1] = qHTS assay to identify small molecule antagonists of the estrogen receptor alpha (ER-alpha) signaling pathway using the BG1 cell line in the presence of 0.1 nM 17-beta-estradiol - cell viability counter screen (AID 1259241); also: nearly all actives have a fitted effect of over 40% in size; also: potency is read from the fitted curve at half-maximal effect
Summary of the method: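 Following 5 days in phenol red-free medium with charcoal-stripped serum, VM7Luc4E2 cells received test compounds alongside 0.1 nM 17beta-estradiol (final) at 37C for 22 hr. Live cells were then quantified via protease-substrate fluorescence.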

[2] = qHTS assay to identify small molecule antagonists of the androgen receptor (AR) signaling pathway using the MDA cell line in the presence of 0.5 nM R1881 - cell viability counter screen (AID 1259242); also: nearly all actives have a fitted effect of over 45% in size; also: potency is read from the fitted curve at half-maximal effect
Summary of the method: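 Human breast carcinoma MDA-kb2 cells, cultured without CO2, receive compounds alongside 0.5 nM (final) R1881 agonist. After 16 hr at 37C, viability is taken as live-cell protease signal.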

[3] = qHTS assay to identify small molecule HDAC inhibitors (AID 1259364); also: potency is read from the fitted curve at half-maximal effect;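 also: wild-type HCT-116 cells with endogenous class I/II HDAC activity; nearly all actives have a fitted effect of over 45% in size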
Summary of the method: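 After a 2 hr compound incubation (37C, 5% CO2), HCT-116 cells seeded at 1,500/well the day before received HDAC-Glo reagent; signal read as luminescence after 30 min at room temperature.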

[4] = qHTS assay to identify small molecule HDAC inhibitors - cell viability counter screen (AID 1259365); also: series mostly up to about 92 µM; nearly all actives have a fitted effect of over 50% in size
Summary of the method: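 HCT-116 wild-type, overnight attachment; 2hr drug exposure, 37C; CellTiter-Glo luminescent ATP readout after 30min RT.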

[5] = qHTS assay to identify small molecule agonists of the sonic hedgehog signaling (Shh) pathway - cell viability counter screen (AID 1259366); also: nearly all actives have a fitted effect of over 50% in size; also: potency is read from the fitted curve at half-maximal effect
Summary of the method: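 Compounds in DMSO were pin-transferred onto 3T3 Gli1-Luc cells that had settled 4hr; plates then stood 24hr at 37C and 5% CO2. One hour before the end, CellTiter-Fluor was added and fluorescence recorded.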

[6] = qHTS assay to identify small molecule antagonists of the sonic hedgehog signaling (Shh) pathway - cell viability counter screen (AID 1259367); also: nearly all actives have a fitted effect of over 55% in size; also: potency is read from the fitted curve at half-maximal effect
Summary of the method: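 Cytotoxicity was assessed in parallel with Shh reporter activity by measuring live-cell protease fluorescence (CellTiter-Fluor) in NIH/3T3 cells stably carrying Gli1-Luc, treated with compound under conditioned medium stimulation for 23 hr plus 1 hr reagent incubation.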

[7] = qHTS assay to identify small molecule agonists of the sonic hedgehog signaling (Shh) pathway (AID 1259368; calls by dose curve; also: nearly all actives have a fitted effect of over 15% in size; also: potency is read from the fitted curve at half-maximal effect)
Summary of the method: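 Stable NIH/3T3 Gli1-Luc reporter clone; 24 hr cpd exposure after a 4 hr settling period; luminescence endpoint.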

[8] = biological target: Estrogen receptor beta (Homo sapiens) (UniProt Q92731); test: qHTS assay to identify small molecule agonists of the estrogen receptor beta (ER-beta) signaling pathway (AID 1259377; active = well fitted activation curve with a large enough effect in the signal ratio in the repeat runs, not every such curve was filed as active; the % refers to the signal ratio)
Sequence of Estrogen receptor beta (Homo sapiens) (Q92731 whole entry, looked up): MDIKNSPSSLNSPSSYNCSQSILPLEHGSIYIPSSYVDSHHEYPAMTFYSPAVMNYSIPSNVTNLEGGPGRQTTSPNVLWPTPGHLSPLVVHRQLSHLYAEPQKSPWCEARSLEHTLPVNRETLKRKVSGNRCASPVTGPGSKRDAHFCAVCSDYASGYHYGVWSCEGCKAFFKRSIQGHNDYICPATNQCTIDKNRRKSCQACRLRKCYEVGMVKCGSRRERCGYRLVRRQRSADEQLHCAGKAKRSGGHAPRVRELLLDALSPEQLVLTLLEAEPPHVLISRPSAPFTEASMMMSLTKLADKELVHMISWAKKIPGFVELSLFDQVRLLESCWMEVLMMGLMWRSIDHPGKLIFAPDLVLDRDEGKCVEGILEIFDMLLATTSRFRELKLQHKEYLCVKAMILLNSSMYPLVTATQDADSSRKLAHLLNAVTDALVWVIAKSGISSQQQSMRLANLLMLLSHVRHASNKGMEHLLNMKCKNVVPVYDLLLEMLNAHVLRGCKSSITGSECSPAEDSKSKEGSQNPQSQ
Summary of the method: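 qHTS in ER-beta-UAS-bla HEK293T cells: 6 hr settling, then 16 hr compound at 37C, then LiveBLAzer substrate 2 h at RT before fluorescence reading.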

[9] = biological target: Estrogen receptor beta (Homo sapiens) (UniProt Q92731); test: qHTS assay to identify small molecule antagonists of the estrogen receptor beta (ER-beta) signaling pathway (AID 1259378; active = well fitted inhibition curve with a large enough effect in the signal ratio in the repeat runs, not every such curve was filed as active; the % refers to the signal ratio; also: potency is read from the fitted curve at half-maximal effect)
Summary of the method: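 ER-beta-UAS-bla HEK293T (GripTite) cells in 2% charcoal-stripped FBS medium were preincubated 6 hr at 37C, dosed with compound, then stimulated with 1 nM E2 (final) for 16 hr; beta-lactamase reporter read by B/G FRET fluorescence after 2 hr substrate loading.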

[10] = qHTS assay to identify small molecule agonists of the androgen receptor (AR) signaling pathway in the presence of an antagonist - cell viability counter screen (AID 1259379); also: nearly all actives have a fitted effect of over 25% in size; also: potency is read from the fitted curve at half-maximal effect
Summary of the method: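 Counter screen for cell viability run in parallel with the AR agonist-mode luciferase assay. MDA-kb2 cells were co-treated with nilutamide (3.0uM final) and compounds, then incubated 16 hr at 37C, and CellTiter-Fluor fluorescence was measured.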

[11] = qHTS assay to identify small molecule agonists of the estrogen receptor beta (ER-beta) signaling pathway - cell viability counter screen (AID 1259380); also: nearly all actives have a fitted effect of over 30% in size; also: potency is read from the fitted curve at half-maximal effect
Summary of the method: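 In this qHTS counter screen, HEK293T cells carrying an ER-beta/UAS beta-lactamase reporter, grown in 2% charcoal-stripped FBS, received compound for 16 hr; ATP-based CellTiter-Glo luminescence was then read after 30 min at room temperature.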

[12] = qHTS assay to identify small molecule antagonists of the estrogen receptor beta (ER-beta) signaling pathway - cell viability counter screen (AID 1259382); also: nearly all actives have a fitted effect of over 55% in size; also: potency is read from the fitted curve at half-maximal effect
Summary of the method: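 HEK293T ER-beta-UAS-bla, 2% charcoal-stripped FBS; compounds + 1nM E2 16 hr 37C; CellTiter-Glo luminescence, 30 min RT.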

[13] = qHTS assay to identify small molecule agonists or antagonists of the thyroid stimulating hormone receptor (TSHR) signaling pathway - wild type cell line counter screen (AID 1259384; calls by dose curve)
Summary of the method: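 Wild-type HEK293 cells were plated 18 h at 37 C/5% CO2, pin-dosed with compound plus Ro20-1724 medium, held 30 min at room temperature, then given cAMP-d2 and anti-cAMP-cryptate; fluorescence was read after 1 h. Fifteen concentrations, triplicate.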

[14] = biological target: Thyrotropin receptor (Homo sapiens) (UniProt P16473); test: qHTS assay to identify small molecule antagonists of the thyroid stimulating hormone receptor (TSHR) signaling pathway (AID 1259385; calls by dose curve; also: nearly all actives have a fitted effect of over 20% in size; also: potency is read from the fitted curve at half-maximal effect)
Sequence of Thyrotropin receptor (Homo sapiens) (P16473 whole entry, looked up): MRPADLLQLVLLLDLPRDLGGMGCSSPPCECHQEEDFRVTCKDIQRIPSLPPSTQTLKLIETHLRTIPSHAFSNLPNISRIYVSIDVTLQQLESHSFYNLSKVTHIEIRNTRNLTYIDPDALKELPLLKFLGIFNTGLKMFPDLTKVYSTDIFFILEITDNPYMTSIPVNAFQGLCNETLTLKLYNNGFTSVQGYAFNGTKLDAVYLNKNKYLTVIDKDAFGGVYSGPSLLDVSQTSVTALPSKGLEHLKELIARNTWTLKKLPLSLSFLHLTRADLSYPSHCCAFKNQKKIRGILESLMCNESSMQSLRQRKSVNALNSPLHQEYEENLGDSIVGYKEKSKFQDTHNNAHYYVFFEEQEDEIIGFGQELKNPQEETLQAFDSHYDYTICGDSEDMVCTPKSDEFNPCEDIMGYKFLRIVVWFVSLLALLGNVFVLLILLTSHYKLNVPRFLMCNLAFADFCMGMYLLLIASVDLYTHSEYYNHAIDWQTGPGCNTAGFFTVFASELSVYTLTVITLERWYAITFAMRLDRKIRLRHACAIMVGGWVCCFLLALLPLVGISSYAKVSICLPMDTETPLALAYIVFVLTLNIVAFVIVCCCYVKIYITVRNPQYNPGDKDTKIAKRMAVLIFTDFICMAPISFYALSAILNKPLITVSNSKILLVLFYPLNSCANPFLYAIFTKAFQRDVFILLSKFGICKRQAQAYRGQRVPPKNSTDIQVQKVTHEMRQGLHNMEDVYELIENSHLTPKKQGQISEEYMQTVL
Summary of the method: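 TSHR-HEK293 cells were plated and held 18 h at 37C/5% CO2, then given compound plus Ro20-1724 and stimulated with TSH at 1.5 ng/mL final. After 30 min at room temperature, cAMP was detected with cAMP-d2/anti-cAMP-cryptate (1 h) by fluorescence.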

[15] = biological target: Estrogen receptor (Homo sapiens) (UniProt P03372); test: qHTS assay to identify small molecule agonists of the estrogen receptor alpha (ER-alpha) signaling pathway in the presence of an antagonist (AID 1259383; calls by dose curve; also: top concentration of the series differs between compounds; nearly all actives have a fitted effect of over 15% in size)
Sequence of Estrogen receptor (Homo sapiens) (P03372 whole entry, looked up): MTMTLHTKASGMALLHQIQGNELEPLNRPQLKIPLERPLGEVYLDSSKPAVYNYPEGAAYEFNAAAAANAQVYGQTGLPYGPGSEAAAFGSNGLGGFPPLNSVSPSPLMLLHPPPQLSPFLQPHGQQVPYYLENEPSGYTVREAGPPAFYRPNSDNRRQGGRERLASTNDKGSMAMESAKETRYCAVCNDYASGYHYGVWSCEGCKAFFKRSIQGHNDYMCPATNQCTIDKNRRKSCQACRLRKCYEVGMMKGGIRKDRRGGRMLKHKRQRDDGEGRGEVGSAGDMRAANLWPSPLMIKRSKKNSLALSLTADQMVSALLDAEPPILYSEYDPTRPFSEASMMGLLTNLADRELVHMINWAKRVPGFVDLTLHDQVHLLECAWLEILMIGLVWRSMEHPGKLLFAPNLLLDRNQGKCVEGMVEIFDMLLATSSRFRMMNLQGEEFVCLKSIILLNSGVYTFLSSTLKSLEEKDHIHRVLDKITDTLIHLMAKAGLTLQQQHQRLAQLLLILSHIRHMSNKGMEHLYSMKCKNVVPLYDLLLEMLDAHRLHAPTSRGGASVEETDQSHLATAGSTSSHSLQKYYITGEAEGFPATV
Summary of the method: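 ER-alpha agonism measured under antagonist challenge: 10.0nM ICI-182,780 (final) plus compound, 15 concentrations, 22hr, VM7Luc4E2 ERE-luciferase cells. Read by luminescence.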

[16] = biological target: Estrogen receptor (Homo sapiens) (UniProt P03372); test: qHTS assay to identify small molecule antagonists of the estrogen receptor alpha (ER-alpha) signaling pathway using the BG1 cell line in the presence of 0.1 nM 17-beta-estradiol (AID 1259244); also: potency is read from the fitted curve at half-maximal effect; nearly all actives have a fitted effect of over 50% in size
Summary of the method: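 Seeding of stripped-serum-adapted VM7Luc4E2 cells, 24 h attachment, compound transfer, then 0.1 nM final 17beta-estradiol; after 22 h incubation, ONE-Glo reagent and luminescence reading.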

[17] = qHTS assay to identify small molecule antagonists of the sonic hedgehog signaling (Shh) pathway (AID 1259369; calls by dose curve; also: nearly all actives have a fitted effect of over 45% in size)
Summary of the method: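 Gli1 transcriptional reporter (firefly Luc) in NIH/3T3 background, conditioned-medium activated. 24hr exposure, luminescence endpoint.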

Measured: Potency

ClCc1ccccn1
not listed: [15] | [16] | [17]
inactive: all other assays above

CCOP(=O)(OCC)OCC
not listed: [4] | [13] | [15] | [16] | [17]
inactive: all other assays above

CC1CC(=O)O1 (stereo not drawn)
not listed: [8] | [9] | [13] | [15] | [16] | [17]
inactive: all other assays above

CC(C)COC(=O)c1ccccc1C(=O)OCC(C)C
not listed: [13] | [15] | [16] | [17]
inactive: all other assays above

CC1(C)C(C(=O)OC(C#N)c2cccc(Oc3ccccc3)c2)C1(C)C (stereo not drawn)
active: [9] 48.9 µM | [14] 61.6 µM
not listed: [4] | [13] | [16] | [17]
inactive: all other assays above

ClCC(Cl)CCl
not listed: [8] | [9] | [15] | [16] | [17]
inactive: all other assays above

CN(C)c1ccccc1
not listed: [4] | [15] | [16] | [17]
inactive: all other assays above

N#Cc1c(Cl)c(Cl)c(Cl)c(C#N)c1Cl
inactive: [3] | [4] | [15] | [13]
active: [2] 16.9 µM and 13.7 µM | [16] 6.73 µM and 15.4 µM | [5] 2.13 µM and 3.86 µM | [6] 2.39 µM and 6.86 µM | [7] 673 nM and 969 nM | [9] 3.78 µM | [10] 16.9 µM and 24.3 µM | [11] 8.47 µM and 19.3 µM | [12] 9.5 µM and 15.4 µM

CC(C)(O)C#N
not listed: [4] | [8] | [15] | [16] | [17]
inactive: all other assays above

Cc1cccc(N=Nc2ccc(N(C)C)cc2)c1
inactive: [2] | [4] | [8] | [9] | [12] | [14]
active: [1] 27.3 µM | [3] 3.5 µM and 6.86 µM | [5] 35 µM | [10] 39.2 µM and 30.6 µM | [11] 31.2 µM

O=NN(c1ccccc1)c1ccccc1
not listed: [4] | [8] | [9] | [13] | [16]
inactive: all other assays above

Brc1ccc(Br)cc1
not listed: [13] | [15] | [16] | [17]
inactive: all other assays above

Nc1ccc([N+](=O)[O-])cc1N
inactive: [3] | [7] | [12]
21.7 µM (active) and inactive: [11]
active: [1] 61.1 µM | [5] 30.6 µM and 24.3 µM | [6] 12.2 µM and 19.3 µM | [10] 61.1 µM and 30.6 µM

CCCCOC(=O)COC(=O)c1ccccc1C(=O)OCCCC
not listed: [4] | [13] | [14] | [16]
inactive: all other assays above

CCCCSP(=O)(SCCCC)SCCCC
not listed: [4] | [13] | [14] | [15] | [16]
inactive: all other assays above

Cc1cc(Cl)ccc1N=CN(C)C
not listed: [15] | [16] | [17]
inactive: all other assays above

N#CC(c1ccccc1)c1ccccc1
not listed: [4] | [15] | [16]
inactive: all other assays above

CN(C)c1nc(=O)n(C2CCCCC2)c(=O)n1C
not listed: [13] | [15] | [16] | [17]
inactive: all other assays above
